The values below come from PubChem BioAssay (NCI).

Structures are written as SMILES. Compounds without any hit were thinned out: in the full panel of roughly 83,000, 20% have a hit.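 Treatment: one concentration, 48 hours, 96-well format. Scoring: percent growth, with anything below 10 considered active.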 Unmarked numbers belong to inactive results. Activity calls are given as the source filed them.

The subject of one assay is UACC-257 melanoma. As to the kind of experiment: NCI-60 one-dose screen, 48 h (100 = growth as untreated, 0 = no growth, -100 = all killed). The following applies: 10 µM unless noted.
Regarding `COc1cc(NCc2ccccc2O)c2ncccc2c1`, the growth is 109%.
Same read-out and setting: then `Cc1ccc(C2=C/C(=C/c3ccc(Br)cc3)C(=O)N2CCc2ccc(S(N)(=O)=O)cc2)cc1`, with 101%; and `Nc1nc(Nc2ccccc2)c2ncn(Cc3ccc4c(c3)OCO4)c2n1`, with 72.9%; and `O=C(CCCSc1nc(-c2ccccc2)cc(-c2ccccc2)n1)NO`, with -2.82% (active).
Take `FC(F)(F)c1ccc2c(c1)Sc1ccccc1N2`: the growth was 112%.
Same read-out and setting: then `O=C1NC(=O)C(Cc2ccccc2)(Cc2ccccc2)N1`, with 105%; and `C=C(C)[C@@H]1CC[C@]2(C(=O)N3CCN(C)CC3)CC[C@]3(C)[C@H](CC[C@@H]4[C@@]5(C)C/C(=C/c6ccncc6)[C@H](O)C(C)(C)[C@@H]5CC[C@]43C)[C@@H]12`, with -31.2% [100 µM] (active).
In the case of `C[C@@H](NC(=O)[C@@H](CC(=O)N1CCC(N2CCCCC2)CC1)N1C(=O)[C@@H](N2C(=O)OC[C@@H]2c2ccccc2)[C@H]1/C=C/c1cccc(Cl)c1)c1ccccc1`, the growth is 57.2%.
As to `N#C/C(=C(/O)CCCO)c1nc2ccccc2c(=O)[nH]1`, the growth is 93.9%.
Same read-out and setting: then `Cn1cc(-c2nnc(-c3cn(C)c4ncc(Br)cc34)s2)c2cc(Br)ccc21`, with 92.5%.
On the same count and under the same terms, under `CC1(C)CC[C@]2(C(=O)OC(=O)[C@]34CCC(C)(C)C[C@@H]3C3=CC[C@@H]5[C@@]6(C)CCC(=O)C(C)(C)[C@@H]6CC[C@@]5(C)[C@]3(C)CC4)CC[C@]3(C)C(=CC[C@@H]4[C@@]5(C)CCC(=O)C(C)(C)[C@@H]5CC[C@]43C)[C@H]2C1` stands 69% [100 µM].
Still for that read-out and setting: under `Cn1cc(-c2noc(-c3cn(C)c4ncc(Br)cc34)n2)c2cc(Cl)ccc21` stands 99.2%; under `CCc1cccc(Cl)c1`, 94%.
For `c1cc2ccc3cc2cc1CNCCN1CCNCc2ccc4ccc(cc4c2)CNCCN(CCNC3)CCNCc2ccc3ccc(cc3c2)CNCC1`, the growth was 100%.
Turning to `COc1ccc(-c2cc(-c3ccccc3)nc(NCCNc3ccnc4cc(Cl)ccc34)n2)cc1`, the growth is -78.8% (active).
On the same count and under the same terms, then `O=C(N/N=C\c1cc(Cl)ccc1O)N/N=C/c1cc(Cl)ccc1O`, with 65.5%; and `O=C1Nc2ccccc2/C1=C/C(=O)c1ccc(N2CCCCC2)cc1`, with 97.7%.
As for `O=c1c2c3c(sc2n2cnnc2n1Cc1ccccc1)CCCC3`, the growth is 131%.
As to `Cn1c(=O)c(C#N)c(-c2ccco2)n2c(S(=O)(=O)Cc3ccccc3)nnc12`, the growth was 8.93% (active).
Still for that read-out and setting: under `CCCCCn1sc(=O)n(Cc2ccc(CNC(=O)OCc3ccc4cccc(O)c4n3)cc2)c1=O` stands 0.0301% (active).
Still for that read-out and setting: under `O=C(N/N=C/c1ccc([N+](=O)[O-])cc1)c1ccc(Br)o1` stands 107%; under `C=C(C)[C@@H]1CC[C@]2(COCCC#N)CC[C@]3(C)[C@H](CC[C@@H]4[C@@](C)(CCCNCCC#N)[C@H](C(=C)C)CC[C@]43C)[C@@H]12`, 27.6% [100 µM]; under `C=C(C)[C@@H]1CC[C@]2(C(=O)OC)CC[C@]3(C)[C@H](CC[C@@H]4[C@@]5(C)CC/C(=N\OCCC(=NCCC#N)NOCCC#N)C(C)(C)[C@@H]5CC[C@]43C)[C@@H]12`, 8.82% [100 µM] (active).

For a further assay, the system named is M14 melanoma. Described as above. The conditions noted are these: 10 µM unless noted.
Take `COc1ncc(-c2ccc3nccc(C#CCCCCC(=O)NO)c3c2)cc1NS(=O)(=O)c1ccc(F)cc1F`: the growth is -48.7% (active).
Take `C[C@@H](NC(=O)[C@@H](CC(=O)N1CCC(N2CCCCC2)CC1)N1C(=O)[C@@H](N2C(=O)OC[C@@H]2c2ccccc2)[C@H]1/C=C/c1cccc(Cl)c1)c1ccccc1`: the growth is -46.6% (active).
Turning to `CC1(C)CC[C@]2(C(=O)OC(=O)[C@]34CCC(C)(C)C[C@@H]3C3=CC[C@@H]5[C@@]6(C)CCC(=O)C(C)(C)[C@@H]6CC[C@@]5(C)[C@]3(C)CC4)CC[C@]3(C)C(=CC[C@@H]4[C@@]5(C)CCC(=O)C(C)(C)[C@@H]5CC[C@]43C)[C@H]2C1`, the growth is 77.9% [100 µM].
On the same count and under the same terms, under `O=C(N/N=C/c1ccc([N+](=O)[O-])cc1)c1ccc(Br)o1` stands 107%.
